Results filed as inconclusive are left out. Unless noted, the call rests on the fitted dose curve; in most records, active means well fitted curve in either direction with a large enough effect (not every such curve was filed as active); inconclusive means small, poorly fitted or top-dose-only effect, or another doubt; inactive means flat fitted curve, though single readings scatter.
How the values were obtained:
[1] = AP1 Signaling Pathway (AID 357); details: ME-180 AP-1-bla reporter, EGF-induced, beta-lactamase ratio, 5 h; at 17.2 µM (top of the series) unless noted;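 further: ME-180 reporter cells stimulated with EGF at its EC50 level; on the % scale 0 is the no-effect control and ±100 the full control effect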
Procedure, shortened: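 A ratiometric CCF4 readout (405 nm excitation; 460 and 530 nm emission) quantified AP-1-driven beta-lactamase in ME-180 cells after 5 h with compound and EC50 EGF; AC50 values were derived for activators and inhibitors.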

[2] = NFAT Signaling Pathway (AID 444); details: Jurkat NFAT-bla M1, carbachol, beta-lactamase ratio, 5 h; at 17.2 µM (top of the series) unless noted;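 further: carbachol stimulus at about its EC50 of 1 µM final; on the % scale 0 is the no-effect control and ±100 the full control effect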
Procedure, shortened: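 Jurkat cells with NFAT-driven β-lactamase reporter and co-expressed M1 receptor, stimulated with carbachol (final 1 uM, ~EC50), compound titration, 5 h at 37 °C. CCF4 loaded 1 h at RT; 460/530 nm ratio gave %activity and AC50.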

[3] = Stat Signaling Pathway (AID 446); details: ME-180 (cervical carcinoma) SIE beta-lactamase reporter, IL-6 stimulated, 5 h; at 17.2 µM (top of the series) unless noted;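 further: ME-180 cervical cancer cells given 40 pM IL-6 alongside compound; SIE-controlled beta-lactamase reporter measured as 460/530 nm FRET emission ratio; on the % scale 0 is the no-effect control and ±100 the full control effect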
Procedure, shortened: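 FRET read-out (405 nm excitation, 460/530 nm emission) of a beta-lactamase reporter under a STAT-inducible element in ME-180 cervical carcinoma cells. Cells with compound receive 40 pM IL-6 for 5 h. Values are normalised to AC90 stimulation and AC90 JAK-inhibitor controls.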

[4] = molecular target: Glucocorticoid receptor (Homo sapiens) (UniProt P04150); test: GR-GFP Redistribution (AID 450;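 active means compounds whose dose series gives a full or clear partial fitted curve of increased nuclear translocation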; further: potency means the concentration at half of the fitted maximal effect)
Sequence of Glucocorticoid receptor (Homo sapiens) (P04150 whole entry, looked up): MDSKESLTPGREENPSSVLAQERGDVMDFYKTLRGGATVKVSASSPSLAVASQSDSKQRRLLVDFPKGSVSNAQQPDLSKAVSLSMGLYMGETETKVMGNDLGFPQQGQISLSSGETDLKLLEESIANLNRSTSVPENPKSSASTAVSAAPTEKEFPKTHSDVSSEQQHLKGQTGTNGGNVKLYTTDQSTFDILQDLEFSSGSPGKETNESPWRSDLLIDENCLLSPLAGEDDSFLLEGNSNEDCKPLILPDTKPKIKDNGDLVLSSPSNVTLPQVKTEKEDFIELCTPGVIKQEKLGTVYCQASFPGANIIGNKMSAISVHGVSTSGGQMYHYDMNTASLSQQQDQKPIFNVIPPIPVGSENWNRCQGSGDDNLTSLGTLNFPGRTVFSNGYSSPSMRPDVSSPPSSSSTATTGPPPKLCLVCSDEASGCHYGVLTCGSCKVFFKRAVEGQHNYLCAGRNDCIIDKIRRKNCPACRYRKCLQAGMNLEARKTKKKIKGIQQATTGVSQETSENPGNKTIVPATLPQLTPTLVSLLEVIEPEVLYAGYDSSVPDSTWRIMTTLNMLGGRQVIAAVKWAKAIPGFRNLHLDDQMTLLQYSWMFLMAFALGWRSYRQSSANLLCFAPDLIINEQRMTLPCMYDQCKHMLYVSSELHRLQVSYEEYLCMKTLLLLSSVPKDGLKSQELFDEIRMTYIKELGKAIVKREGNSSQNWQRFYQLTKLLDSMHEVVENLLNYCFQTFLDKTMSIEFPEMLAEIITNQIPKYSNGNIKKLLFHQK

O/N=C(\c1ccc2c(c1)OCCO2)C1CCCCC1
inactive: activity change, negative = inhibition [1] -6.69% | activity change, negative = inhibition [2] -7.17% | activity, negative = inhibition [3] -14% | Potency [4] > 20.6 µM

Cc1cc(C)c(C#N)c(SCC(=O)NC2CC2)n1
inactive: activity change, negative = inhibition [1] 5.34% | activity change, negative = inhibition [2] -3.32% | activity, negative = inhibition [3] 8.05% | Potency [4] > 20.6 µM

CNC(=O)C1CC(=O)N(Cc2ccccc2)C(=Nc2ccc(OC)cc2)S1 (stereo not given)
inactive: activity change, negative = inhibition [1] -3.9% | activity change, negative = inhibition [2] 4.86% | activity, negative = inhibition [3] -6.63% | Potency [4] > 20.6 µM

O=C(COc1ccc(Cl)cc1)Nc1ccccc1CO
inactive: activity change, negative = inhibition [1] 6.8% | activity change, negative = inhibition [2] 6.35% | activity, negative = inhibition [3] 0.225% | Potency [4] > 20.6 µM

COc1cccc(Cn2c(NCc3ccco3)nc3c2c(=O)n(C)c(=O)n3C)c1
inactive: activity change, negative = inhibition [1] -11% | activity change, negative = inhibition [2] -5% | activity, negative = inhibition [3] -24.4% | Potency [4] > 20.6 µM

O=C(c1cccc2ccccc12)N1CCC(N2CCN(c3ccccc3)CC2)CC1
inactive: activity change, negative = inhibition [1] -7.39% | activity change, negative = inhibition [2] -0.0782% | activity, negative = inhibition [3] -1.11% | Potency [4] > 20.6 µM

COc1cccc(C2C(C(=O)c3cccs3)=C(O)C(=O)N2c2cc(C)on2)c1 (stereo not given)
inactive: activity change, negative = inhibition [1] -6.29% | activity change, negative = inhibition [2] 16.2% | activity, negative = inhibition [3] -7.97% | Potency [4] > 20.6 µM

CCOC(=O)CNC(=O)Nc1ccccc1C(=O)OC
inactive: activity change, negative = inhibition [1] -9.77% | activity change, negative = inhibition [2] 12.3% | activity, negative = inhibition [3] 11.5% | Potency [4] > 20.6 µM

CC(=Nc1ccc(C)c(C)c1)C1=C(O)CCC1=O
inactive: activity change, negative = inhibition [1] 13.3% | activity change, negative = inhibition [2] -8.58% | activity, negative = inhibition [3] 24.8% | Potency [4] > 20.6 µM

COc1ccc(C2C(C#N)=C(N)SC(N)=C2C#N)cc1OC
inactive: activity change, negative = inhibition [1] 5.54% | activity change, negative = inhibition [2] 29.6% | activity, negative = inhibition [3] 3.8% | Potency [4] > 20.6 µM

COc1ccccc1C(=O)Nc1cc(Cl)ccc1O
inactive: activity change, negative = inhibition [1] -12.2% | activity change, negative = inhibition [2] -2.92% | activity, negative = inhibition [3] -4.42% | Potency [4] > 20.6 µM

CCCC1CC(=O)OC1(C)C(=O)CSc1n[nH]c(-c2ccccc2)n1 (stereo not given)
inactive: activity change, negative = inhibition [1] -6.44% | activity change, negative = inhibition [2] 8.59% | activity, negative = inhibition [3] -7.88% | Potency [4] > 20.6 µM

Cn1c(=O)n(CCC(=O)O)c2ccccc21
inactive: activity change, negative = inhibition [1] 11.6% | activity change, negative = inhibition [2] 2% | activity, negative = inhibition [3] 2.26% | Potency [4] > 20.6 µM

COc1ccccc1N1CCN(C2CCN(C(=O)c3cccs3)CC2)CC1
inactive: activity change, negative = inhibition [1] 4.38% | activity change, negative = inhibition [2] -21.8% | activity, negative = inhibition [3] 19.6% | Potency [4] > 20.6 µM

CCCCCCC(=O)N1CCN(c2cc3c(cc2F)c(=O)c(C(=O)O)cn3CC)CC1
inactive: activity change, negative = inhibition [1] -1.28% | activity change, negative = inhibition [2] 7.84% | activity, negative = inhibition [3] 0.48% | Potency [4] > 20.6 µM

CCn1c(SCC(=O)NCc2ccco2)nnc1-c1ccc(N)cc1
inactive: activity change, negative = inhibition [1] 0.344% | activity change, negative = inhibition [2] 16.3% | activity, negative = inhibition [3] -0.962% | Potency [4] > 20.6 µM

CCC(=NC(CC)CO)C1=C(O)CC(C)(C)CC1=O (stereo not given)
inactive: activity change, negative = inhibition [1] 16.1% | activity change, negative = inhibition [2] -5.13% | activity, negative = inhibition [3] 12.8% | Potency [4] > 20.6 µM

C=CCOc1nc2c(c(=O)n(C)c(=O)n2C)n1Cc1ccccc1Cl
inactive: activity change, negative = inhibition [1] -0.647% | activity change, negative = inhibition [2] -10.1% | activity, negative = inhibition [3] -0.000949% | Potency [4] > 20.6 µM

CC(Sc1nc(N2CCCCC2)c2c(c1C#N)CCCC2)C(=O)O (stereo not given)
inactive: activity change, negative = inhibition [1] -9.35% | activity change, negative = inhibition [2] -2.56% | activity, negative = inhibition [3] -20.5% | Potency [4] > 20.6 µM

CC(=O)OCC(=O)[C@H]1CC[C@H]2[C@@H]3CC=C4C[C@@H](O)CC[C@]4(C)[C@H]3CC[C@]12C
inactive: activity change, negative = inhibition [1] 12.9% | activity change, negative = inhibition [2] 4.8% | activity, negative = inhibition [3] -2.21% | Potency [4] > 20.6 µM

CC1(C(=O)CSc2n[nH]c(-c3ccccc3Cl)n2)CCC(=O)O1 (stereo not given)
inactive: activity change, negative = inhibition [1] 6.38% | activity change, negative = inhibition [2] 4.32% | activity, negative = inhibition [3] 0.984% | Potency [4] > 20.6 µM

COc1ccc(C2CC(c3ccc(C)cc3)Nc3nc(N)nn32)cc1 (stereo not given)
inactive: activity change, negative = inhibition [1] -10.4% | activity change, negative = inhibition [2] 11.6% | activity, negative = inhibition [3] 1.75% | Potency [4] > 20.6 µM

CCOC(=O)c1c(N)sc(=S)c2c1CCC2
inactive: activity change, negative = inhibition [1] -21.1% | activity change, negative = inhibition [2] -6.19% | activity, negative = inhibition [3] -7.28% | Potency [4] > 20.6 µM

CCOC(=O)c1oc2cc(O)cc(C)c2c(=O)c1-c1cscn1
inactive: activity change, negative = inhibition [1] 0.0813% | activity change, negative = inhibition [2] 11.5% | activity, negative = inhibition [3] -0.432% | Potency [4] > 20.6 µM

COc1cc(C(=O)Nc2ccc(O)cc2C(=O)O)ccc1OC(C)=O
inactive: activity change, negative = inhibition [1] -6.46% | activity change, negative = inhibition [2] 22.4% | activity, negative = inhibition [3] 6.09% | Potency [4] > 20.6 µM

Reference: PubChem BioAssay (NCATS)
